Among the test systems are SK-MEL-2 melanoma; EKVX NSCLC; SN12C renal; UO-31 renal; TK-10 renal; CAKI-1 renal; A498 renal; CCRF-CEM leukemia; MOLT-4 leukemia; SR leukemia; RPMI-8226 leukemia; OVCAR-8 ovarian; OVCAR-5 ovarian; OVCAR-4 ovarian; SK-OV-3 ovarian; IGROV1 ovarian; OVCAR-3 ovarian; HS 578T breast; NCI/ADR-RES ovarian; ACHN renal.
What all share (test): NCI-60 one-dose screen, 48 h (100 = growth as untreated, 0 = no growth, -100 = all killed)
Holding throughout (settings): 10 µM unless noted

SMILES strings stand for the structures. Compounds without any hit were thinned out: in the full panel of roughly 83,000, 20% have a hit.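 How to read the values: 0–100, growth inhibition (40 = 60% inhibited); 0, no net growth; -100 to 0, cell death (-40 = 40% of starting cells died; -100 = all dead).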 Values without a mark were called inactive. Calls of active or inactive are those of the source. The calls were made as follows: active = growth percent below 10; inactive = the rest.

For the molecule `NNc1nc(-c2cccnc2)nc2c1sc(=S)n2-c1ccccc1`, the growth in the assay on SK-MEL-2 melanoma was 68%; in the assay on EKVX NSCLC, 95.1%; in the assay with SN12C renal, 102%; in the assay with UO-31 renal, 79.3%; in the assay with TK-10 renal, 83.6%; with CAKI-1 renal, 97.9%. The growth is 124% with A498 renal; 90.5% in the assay on CCRF-CEM leukemia; 86% in the assay on MOLT-4 leukemia; 88.3% with SR leukemia; 106% with RPMI-8226 leukemia; 92.8% with OVCAR-8 ovarian. Further, the growth with OVCAR-5 ovarian is 102%; in the assay with OVCAR-4 ovarian it was 100%; in the assay with SK-OV-3 ovarian, 79.6%; in the assay with IGROV1 ovarian, 97.9%; with OVCAR-3 ovarian, 93.1%; in the assay with HS 578T breast, 112%. Moreover, the growth in the assay on NCI/ADR-RES ovarian was 102%.

As to `CCCCCN1C(=O)/C(=c2\sc3n(c2=O)C2C(NN=3)N(CC)C(=O)N2CC)c2ccccc21` (stereo unspecified), the growth in the assay on SK-MEL-2 melanoma was 21.3%; with EKVX NSCLC it was 26.3%; with SN12C renal, -50.5% (active); with UO-31 renal it was -40.8% (active); with TK-10 renal it was 19.9%; with CAKI-1 renal, 7.55% (active). Moreover, the growth was -27.8% (active) with A498 renal; -15.6% (active) with CCRF-CEM leukemia; 4.79% (active) in the assay on MOLT-4 leukemia; 1.69% (active) in the assay with SR leukemia; 8.52% (active) in the assay with RPMI-8226 leukemia; -53.2% (active) in the assay on OVCAR-8 ovarian. Moreover, the growth in the assay with OVCAR-5 ovarian is -4.09% (active); in the assay on OVCAR-4 ovarian, -56.7% (active); in the assay on SK-OV-3 ovarian, 13.3%; with IGROV1 ovarian, 2.27% (active); with OVCAR-3 ovarian, -74.5% (active); in the assay with HS 578T breast, -17.6% (active). In addition, in the assay on NCI/ADR-RES ovarian, the growth was -11.1% (active).

For `Cc1ccc(/C=C2\COc3ccc(O)cc3C2=O)cc1`, the growth in the assay on SK-MEL-2 melanoma is 117%; with EKVX NSCLC, 97.8%; in the assay with SN12C renal it was 79.9%; in the assay on UO-31 renal it was 58.9%; in the assay with TK-10 renal, 102%; in the assay on CAKI-1 renal, 80.8%. The growth in the assay with A498 renal was 109%; with CCRF-CEM leukemia it was 2.21% (active); in the assay with MOLT-4 leukemia it was 40.6%; in the assay on SR leukemia it was 12.7%; in the assay with RPMI-8226 leukemia, -1.31% (active); in the assay with OVCAR-8 ovarian, 91.7%. Further, the growth was 102% with OVCAR-5 ovarian; 93.3% with OVCAR-4 ovarian; 126% with SK-OV-3 ovarian; 95.1% in the assay with IGROV1 ovarian; 101% with OVCAR-3 ovarian; 97.5% in the assay with HS 578T breast. Also, in the assay on NCI/ADR-RES ovarian, the growth is 101%.

Take `O=C1/C(=C/c2ccccc2O)CC/C1=C\c1ccccc1O`: the growth in the assay with SK-MEL-2 melanoma is 105%; in the assay with EKVX NSCLC it was 56.9%; with SN12C renal it was 27.7%; in the assay with UO-31 renal it was 46.4%; in the assay on TK-10 renal, 160%; with CAKI-1 renal, 92.4%. Moreover, the growth in the assay with A498 renal was 108%; in the assay on CCRF-CEM leukemia, 1.74% (active); with MOLT-4 leukemia it was 6.67% (active); in the assay on SR leukemia, 8.12% (active); in the assay on RPMI-8226 leukemia it was -6.74% (active); in the assay on OVCAR-8 ovarian, 68.9%. Moreover, the growth is 126% with OVCAR-5 ovarian; 63.4% in the assay on OVCAR-4 ovarian; 102% in the assay with SK-OV-3 ovarian; 32.1% with IGROV1 ovarian; 30.9% in the assay with OVCAR-3 ovarian; 70.7% in the assay with HS 578T breast. Moreover, in the assay with NCI/ADR-RES ovarian, the growth was 72.7%.

Turning to `CNC(=O)c1[nH]cc(-c2ccc(OC)cc2)c1-c1cc(OC)c2c(c1OC)OCO2`, the growth in the assay on SK-MEL-2 melanoma is 105%; with EKVX NSCLC, 96.8%; in the assay on SN12C renal it was 96.8%; in the assay with UO-31 renal, 82.9%; in the assay with TK-10 renal, 108%; with CAKI-1 renal it was 83.6%. Further, the growth with A498 renal was 109%; in the assay with CCRF-CEM leukemia it was 101%; with MOLT-4 leukemia, 109%; in the assay with SR leukemia, 102%; in the assay with RPMI-8226 leukemia, 108%; in the assay with OVCAR-8 ovarian it was 98.7%. Besides, the growth in the assay with OVCAR-5 ovarian is 95.8%; in the assay on OVCAR-4 ovarian, 96.4%; with SK-OV-3 ovarian, 99.9%; with IGROV1 ovarian, 87.4%; with OVCAR-3 ovarian, 100%; in the assay on HS 578T breast it was 115%. Besides, the growth in the assay on NCI/ADR-RES ovarian is 95.8%.

Take `Cc1ccccc1/C=C/C(=O)c1cccc(OCCCOc2cccc(C(=O)/C=C/c3ccccc3C)c2)c1`: the growth in the assay with SK-MEL-2 melanoma was 102% [3 µM]; with EKVX NSCLC, 95.1% [3 µM]; in the assay with SN12C renal, 91.8% [3 µM]; in the assay on UO-31 renal, 82.8% [3 µM]; in the assay with TK-10 renal it was 108% [3 µM]; in the assay on CAKI-1 renal it was 77.5% [3 µM]. The growth with A498 renal was 104% [3 µM]; with CCRF-CEM leukemia, 96.2% [3 µM]; with MOLT-4 leukemia, 90% [3 µM]; with SR leukemia, 25.8% [3 µM]; in the assay with RPMI-8226 leukemia, -23.2% [3 µM] (active); in the assay with OVCAR-8 ovarian it was 101% [3 µM]. The growth in the assay on OVCAR-5 ovarian is 126% [3 µM]; in the assay with OVCAR-4 ovarian, 84.6% [3 µM]; in the assay with SK-OV-3 ovarian, 109% [3 µM]; with IGROV1 ovarian, 102% [3 µM]; in the assay on OVCAR-3 ovarian it was 99.4% [3 µM]; in the assay with HS 578T breast, 99.7% [3 µM]. Further, the growth in the assay with NCI/ADR-RES ovarian is 101% [3 µM].

Take `C=C1C(=O)O[C@H]2[C@H]1CC/C(COC(=O)C(=O)c1cn(C)c3ccc(Cl)cc13)=C\CC[C@@]1(C)O[C@@H]21`: the growth with SK-MEL-2 melanoma was -60.8% (active); in the assay on EKVX NSCLC it was -59.5% (active); with SN12C renal it was -69% (active); in the assay on UO-31 renal, -93.5% (active); with TK-10 renal, -91.1% (active); in the assay with CAKI-1 renal it was -75.7% (active). The growth in the assay with A498 renal was -96.9% (active); in the assay on CCRF-CEM leukemia, -34.9% (active); in the assay on MOLT-4 leukemia it was -15.4% (active); in the assay with SR leukemia it was 2.71% (active); in the assay on RPMI-8226 leukemia, -33.7% (active); with OVCAR-8 ovarian, -23.9% (active). Also, the growth was -47.6% (active) in the assay with OVCAR-5 ovarian; -61.2% (active) with OVCAR-4 ovarian; -35.4% (active) in the assay on SK-OV-3 ovarian; -72.1% (active) with IGROV1 ovarian; -86.3% (active) with OVCAR-3 ovarian; -16.9% (active) in the assay with HS 578T breast. For the same molecule, in the assay on NCI/ADR-RES ovarian, the growth is -3.58% (active).

Consider `NC(Cc1ccc(O)c([N+](=O)[O-])c1)C(=O)O` (stereo unspecified), for which the growth is 109% in the assay with SK-MEL-2 melanoma; 111% in the assay with EKVX NSCLC; 95.7% in the assay with SN12C renal; 88.2% with UO-31 renal; 94.4% in the assay with TK-10 renal; 93.9% in the assay with CAKI-1 renal. Moreover, the growth with A498 renal is 105%; in the assay on CCRF-CEM leukemia it was 88.7%; in the assay on MOLT-4 leukemia it was 96%; in the assay with SR leukemia, 89.1%; in the assay with RPMI-8226 leukemia, 95%; in the assay on OVCAR-8 ovarian, 103%. Besides, the growth in the assay on OVCAR-5 ovarian is 107%; with OVCAR-4 ovarian, 95.2%; with SK-OV-3 ovarian, 115%; with IGROV1 ovarian, 85%; with OVCAR-3 ovarian it was 105%; in the assay on HS 578T breast, 98.4%. Moreover, in the assay with NCI/ADR-RES ovarian, the growth was 99%.

As for `O=CN1N=C(c2cccc(Nc3ccnc4cc(Cl)ccc34)c2)CC1c1ccccc1` (stereo unspecified), the growth in the assay with SK-MEL-2 melanoma is 1.53% (active); in the assay on EKVX NSCLC it was 34.3%; in the assay with SN12C renal, 30.9%; in the assay on UO-31 renal, 10.6%; in the assay with ACHN renal, 30.3%; with CAKI-1 renal it was 11.8%. Also, the growth in the assay on A498 renal is 5.63% (active); with CCRF-CEM leukemia it was 8.4% (active); in the assay with MOLT-4 leukemia, 10%; in the assay on SR leukemia it was 9.69% (active); with RPMI-8226 leukemia, 27.7%; in the assay on OVCAR-8 ovarian, 38%. For the same molecule, the growth was 36.3% in the assay on OVCAR-5 ovarian; 41.2% in the assay on OVCAR-4 ovarian; 8.25% (active) in the assay on SK-OV-3 ovarian; 28.9% in the assay on IGROV1 ovarian; -12.9% (active) in the assay with OVCAR-3 ovarian; 1.24% (active) with HS 578T breast. Moreover, the growth with NCI/ADR-RES ovarian was 3.37% (active).

`CC(C)COc1nc2c(c(=O)n(C)c(=O)n2C)n1C`: the growth in the assay on SK-MEL-2 melanoma is 36.1%; in the assay on EKVX NSCLC, 95.1%; in the assay with SN12C renal, 99.8%; in the assay with UO-31 renal, 94.7%; in the assay on ACHN renal it was 102%; with CAKI-1 renal, 107%. Further, the growth in the assay with A498 renal was 84.7%; with CCRF-CEM leukemia it was 97.5%; in the assay with MOLT-4 leukemia, 93.3%; in the assay with SR leukemia, 90.8%; in the assay with RPMI-8226 leukemia, 110%; with OVCAR-8 ovarian, -6.67% (active). The growth in the assay on OVCAR-4 ovarian was 97.7%; with SK-OV-3 ovarian, 90.7%; in the assay with IGROV1 ovarian, 109%; with OVCAR-3 ovarian, 106%; with HS 578T breast, 100%; in the assay on NCI/ADR-RES ovarian, 99.8%.

Regarding `CC/C=C\C[C@H](O)C/C=C1/C(=O)C=C[C@@H]1C/C=C\CCCC(=O)N(C)C`, the growth in the assay with SK-MEL-2 melanoma is 29%; with EKVX NSCLC, 22.9%; in the assay with SN12C renal it was -9.16% (active); in the assay with UO-31 renal, -81.3% (active); with ACHN renal, -85% (active); in the assay on CAKI-1 renal it was -9.48% (active). Besides, the growth was 50.2% in the assay with A498 renal; 0.876% (active) in the assay on CCRF-CEM leukemia; 6.2% (active) in the assay on SR leukemia; 4.43% (active) in the assay on RPMI-8226 leukemia; 2.8% (active) in the assay on OVCAR-8 ovarian; 43.9% with OVCAR-4 ovarian. Further, the growth is 21.8% in the assay with SK-OV-3 ovarian; 11.5% with IGROV1 ovarian; 8.73% (active) in the assay with OVCAR-3 ovarian; 16.4% in the assay on HS 578T breast; 16.7% in the assay with NCI/ADR-RES ovarian.

Values taken from PubChem BioAssay (NCI).
